# Publication PMC7862700, “An all-to-all approach to the identification of sequence-specific readers for epigenetic DNA modifications on cytosine”
# How the values were obtained:
# Assay in all cases: DAPPL (digital affinity profiling via proximity ligation, sequencing); 10 mM Tris-HCl pH 7.5, 50 mM NaCl, 1 mM DTT, 4% glycerol, room temperature, 30 min; GST-TFs on glutathione beads, 16-mer random dsDNA library, 0.1% formaldehyde crosslink after washing; high values mean tight binding
# [1] = target: T1, FLI1 (Homo sapiens, UniProt Q01543 1-452); details: protein: recombinant; tags: N-terminal GST; dsDNA, one strand shown
# T1 sequence: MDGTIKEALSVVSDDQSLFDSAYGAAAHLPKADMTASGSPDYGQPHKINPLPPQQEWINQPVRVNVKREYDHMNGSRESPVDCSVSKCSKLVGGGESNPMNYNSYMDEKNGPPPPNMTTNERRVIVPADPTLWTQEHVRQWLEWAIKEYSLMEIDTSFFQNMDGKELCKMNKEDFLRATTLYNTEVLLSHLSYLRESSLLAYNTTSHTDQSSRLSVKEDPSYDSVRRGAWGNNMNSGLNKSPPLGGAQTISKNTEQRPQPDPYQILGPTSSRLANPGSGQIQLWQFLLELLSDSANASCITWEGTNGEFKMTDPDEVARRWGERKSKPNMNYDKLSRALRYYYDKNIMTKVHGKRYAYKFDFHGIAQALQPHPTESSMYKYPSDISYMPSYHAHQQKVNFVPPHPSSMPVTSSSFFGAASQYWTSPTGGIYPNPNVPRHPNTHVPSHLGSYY
# In short: (§1)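 Each value of binding signal is a hexamer's read frequency for a factor divided by the same hexamer's frequency in the tag-only sample. Barcoded, bead-captured GST fusions of human transcription factors made in yeast were pooled with that sample and incubated with 200 nmole of a random double-stranded 16-mer DNA library in Tris/NaCl/DTT/glycerol buffer at room temperature for 30 min. Washing, 0.1% formaldehyde crosslinking, proximity ligation, PCR and Illumina NextSeq500 sequencing followed.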
# [2] = target: T2, ELK1 (Homo sapiens, UniProt P19419 1-428); details: protein: recombinant; tags: N-terminal GST; dsDNA, one strand shown
# T2 sequence: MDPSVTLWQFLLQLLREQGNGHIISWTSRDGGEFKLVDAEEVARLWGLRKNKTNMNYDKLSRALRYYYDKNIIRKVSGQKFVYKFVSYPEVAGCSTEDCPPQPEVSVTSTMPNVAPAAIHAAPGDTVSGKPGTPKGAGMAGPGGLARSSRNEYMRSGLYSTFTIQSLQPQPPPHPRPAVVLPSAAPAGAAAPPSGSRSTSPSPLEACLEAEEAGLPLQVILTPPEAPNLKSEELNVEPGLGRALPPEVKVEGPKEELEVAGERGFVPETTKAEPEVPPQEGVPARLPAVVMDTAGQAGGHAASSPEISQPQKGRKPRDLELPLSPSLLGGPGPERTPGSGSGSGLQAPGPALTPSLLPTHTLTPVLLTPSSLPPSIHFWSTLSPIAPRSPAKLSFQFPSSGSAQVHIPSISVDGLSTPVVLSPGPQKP
# In short: as §1
# [3] = target: T3, GABPA (Homo sapiens, UniProt Q06546 1-454); details: protein: recombinant; tags: N-terminal GST; dsDNA, one strand shown
# T3 sequence: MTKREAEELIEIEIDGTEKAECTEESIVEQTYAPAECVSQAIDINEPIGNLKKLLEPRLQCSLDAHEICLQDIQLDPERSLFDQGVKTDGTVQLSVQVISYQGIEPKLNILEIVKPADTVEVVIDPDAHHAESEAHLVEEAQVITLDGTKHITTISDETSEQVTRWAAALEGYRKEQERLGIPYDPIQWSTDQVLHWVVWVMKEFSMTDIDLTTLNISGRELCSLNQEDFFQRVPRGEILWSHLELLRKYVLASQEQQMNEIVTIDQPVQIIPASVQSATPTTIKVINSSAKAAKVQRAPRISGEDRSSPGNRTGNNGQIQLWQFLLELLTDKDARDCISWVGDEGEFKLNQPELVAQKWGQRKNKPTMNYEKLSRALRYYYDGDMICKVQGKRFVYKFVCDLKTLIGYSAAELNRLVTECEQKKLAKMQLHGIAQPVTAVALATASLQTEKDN
# In short: as §1
# [4] = target: T4, ERG (Homo sapiens, UniProt P11308 1-479); details: protein: recombinant; tags: N-terminal GST; dsDNA, one strand shown
# T4 sequence: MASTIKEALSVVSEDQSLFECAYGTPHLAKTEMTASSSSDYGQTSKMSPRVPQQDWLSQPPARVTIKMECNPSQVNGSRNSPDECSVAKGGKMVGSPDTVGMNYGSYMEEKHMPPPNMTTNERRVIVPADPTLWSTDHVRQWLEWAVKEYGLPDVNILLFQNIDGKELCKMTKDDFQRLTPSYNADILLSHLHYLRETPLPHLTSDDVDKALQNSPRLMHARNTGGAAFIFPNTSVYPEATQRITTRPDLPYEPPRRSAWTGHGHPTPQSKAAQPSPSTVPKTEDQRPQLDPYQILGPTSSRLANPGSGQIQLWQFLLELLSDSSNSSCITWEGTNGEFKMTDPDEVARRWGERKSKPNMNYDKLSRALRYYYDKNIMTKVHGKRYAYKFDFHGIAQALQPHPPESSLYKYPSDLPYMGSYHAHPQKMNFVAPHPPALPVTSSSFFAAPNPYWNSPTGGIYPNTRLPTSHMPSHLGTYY
# In short: as §1
# [5] = target: ELF1 (Homo sapiens, UniProt P32519 1-619); details: protein: recombinant; tags: N-terminal GST; dsDNA, one strand shown
# In short: as §1
# [6] = target: T5, EHF (Homo sapiens, UniProt Q9NZC4 1-300); details: protein: recombinant; tags: N-terminal GST; dsDNA, one strand shown
# T5 sequence: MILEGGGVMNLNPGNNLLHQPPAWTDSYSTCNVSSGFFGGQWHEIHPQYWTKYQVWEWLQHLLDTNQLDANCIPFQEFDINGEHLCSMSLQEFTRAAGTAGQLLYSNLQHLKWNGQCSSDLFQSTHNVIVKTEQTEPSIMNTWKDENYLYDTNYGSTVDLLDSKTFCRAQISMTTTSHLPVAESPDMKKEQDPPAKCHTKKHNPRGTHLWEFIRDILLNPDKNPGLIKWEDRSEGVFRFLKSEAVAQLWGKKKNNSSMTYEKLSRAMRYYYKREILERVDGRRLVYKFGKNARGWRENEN
# In short: as §1
# [7] = target: SPI1 (Homo sapiens, UniProt P17947 1-270); details: protein: recombinant; tags: N-terminal GST; dsDNA, one strand shown
# In short: as §1
# [8] = target: SPIB (Homo sapiens, UniProt Q01892 1-262); details: protein: recombinant; tags: N-terminal GST; dsDNA, one strand shown
# In short: as §1
# [9] = target: T6, ELK3 (Homo sapiens, UniProt P41970 1-407); details: protein: recombinant; tags: N-terminal GST; dsDNA, one strand shown
# T6 sequence: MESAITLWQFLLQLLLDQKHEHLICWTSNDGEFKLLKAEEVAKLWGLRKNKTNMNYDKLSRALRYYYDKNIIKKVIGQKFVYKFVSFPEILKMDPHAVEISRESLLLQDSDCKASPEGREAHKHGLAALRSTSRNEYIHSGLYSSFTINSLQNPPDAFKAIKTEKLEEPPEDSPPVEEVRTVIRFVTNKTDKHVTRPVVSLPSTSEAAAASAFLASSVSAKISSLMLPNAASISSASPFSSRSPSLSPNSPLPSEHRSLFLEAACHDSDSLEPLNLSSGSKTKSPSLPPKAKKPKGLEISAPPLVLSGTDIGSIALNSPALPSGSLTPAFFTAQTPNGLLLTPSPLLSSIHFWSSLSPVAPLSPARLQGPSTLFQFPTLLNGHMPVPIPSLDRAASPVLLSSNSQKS
# In short: as §1
# [10] = target: T7, FEV (Homo sapiens, UniProt Q99581 1-238); details: protein: recombinant; tags: N-terminal GST; dsDNA, one strand shown
# T7 sequence: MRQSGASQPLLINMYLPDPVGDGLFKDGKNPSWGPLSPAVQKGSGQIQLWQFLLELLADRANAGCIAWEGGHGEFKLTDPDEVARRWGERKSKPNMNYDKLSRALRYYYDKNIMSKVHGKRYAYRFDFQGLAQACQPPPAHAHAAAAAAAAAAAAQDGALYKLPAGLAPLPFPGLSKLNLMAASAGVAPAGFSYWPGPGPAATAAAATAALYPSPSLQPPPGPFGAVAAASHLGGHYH
# In short: as §1
# [11] = target: ETV5 (Homo sapiens, UniProt P41161 1-510); details: protein: recombinant; tags: N-terminal GST; dsDNA, one strand shown
# In short: as §1
# [12] = target: HSF1 (Homo sapiens, UniProt Q00613 1-529); details: protein: recombinant; tags: N-terminal GST; chain copies: 3; dsDNA, one strand shown
# In short: as §1
# [13] = target: T8, SPIC (Homo sapiens, UniProt Q8N5J4 1-248); details: protein: recombinant; tags: N-terminal GST; dsDNA, one strand shown
# T8 sequence: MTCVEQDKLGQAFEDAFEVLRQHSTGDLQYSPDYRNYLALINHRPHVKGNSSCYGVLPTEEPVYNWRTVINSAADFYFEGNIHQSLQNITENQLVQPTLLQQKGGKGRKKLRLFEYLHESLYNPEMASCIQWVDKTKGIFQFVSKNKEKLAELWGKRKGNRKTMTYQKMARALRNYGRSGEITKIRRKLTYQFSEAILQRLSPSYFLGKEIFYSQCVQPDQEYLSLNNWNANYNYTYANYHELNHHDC
# In short: as §1
# [14] = target: ELF4 (Homo sapiens, UniProt Q99607 1-663); details: protein: recombinant; tags: N-terminal GST; dsDNA, one strand shown
# In short: as §1
# [15] = target: T9, ELK4 (Homo sapiens, UniProt P28324-2 1-405); details: protein: recombinant; tags: N-terminal GST; dsDNA, one strand shown
# T9 sequence: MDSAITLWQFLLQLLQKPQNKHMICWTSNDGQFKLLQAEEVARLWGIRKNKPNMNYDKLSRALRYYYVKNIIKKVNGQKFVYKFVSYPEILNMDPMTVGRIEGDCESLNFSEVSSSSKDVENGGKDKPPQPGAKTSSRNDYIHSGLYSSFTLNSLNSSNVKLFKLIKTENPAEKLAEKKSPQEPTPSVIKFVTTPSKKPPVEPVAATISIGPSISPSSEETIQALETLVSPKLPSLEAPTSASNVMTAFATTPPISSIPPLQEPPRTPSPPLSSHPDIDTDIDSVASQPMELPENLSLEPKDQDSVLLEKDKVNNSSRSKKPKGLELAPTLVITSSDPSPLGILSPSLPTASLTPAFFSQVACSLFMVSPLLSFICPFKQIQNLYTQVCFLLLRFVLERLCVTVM
# In short: as §1
# [16] = target: T10, ETV2 (Homo sapiens, UniProt O00321 1-342); details: protein: recombinant; tags: N-terminal GST; dsDNA, one strand shown
# T10 sequence: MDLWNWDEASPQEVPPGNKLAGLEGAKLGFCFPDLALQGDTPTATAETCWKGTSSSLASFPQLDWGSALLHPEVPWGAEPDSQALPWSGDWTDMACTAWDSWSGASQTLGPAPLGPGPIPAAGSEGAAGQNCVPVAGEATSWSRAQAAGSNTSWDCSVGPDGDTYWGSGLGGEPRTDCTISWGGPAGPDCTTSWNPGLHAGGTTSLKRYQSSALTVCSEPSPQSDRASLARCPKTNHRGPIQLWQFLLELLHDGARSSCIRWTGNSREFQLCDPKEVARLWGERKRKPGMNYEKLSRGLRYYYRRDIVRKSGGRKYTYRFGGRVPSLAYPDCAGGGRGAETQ
# In short: as §1
# [17] = target: T11, ELF3 (Homo sapiens, UniProt P78545 1-371); details: protein: recombinant; tags: N-terminal GST; dsDNA, one strand shown
# T11 sequence: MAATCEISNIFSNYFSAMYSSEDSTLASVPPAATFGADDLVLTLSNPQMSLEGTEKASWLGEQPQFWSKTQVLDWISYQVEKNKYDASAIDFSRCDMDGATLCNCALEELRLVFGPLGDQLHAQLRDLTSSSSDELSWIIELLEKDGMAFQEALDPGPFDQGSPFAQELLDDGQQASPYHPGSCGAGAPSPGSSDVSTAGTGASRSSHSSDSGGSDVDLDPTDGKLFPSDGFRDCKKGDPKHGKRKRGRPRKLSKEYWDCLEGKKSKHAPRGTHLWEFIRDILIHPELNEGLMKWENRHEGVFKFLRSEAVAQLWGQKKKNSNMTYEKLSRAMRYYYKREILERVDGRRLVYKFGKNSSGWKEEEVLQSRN
# In short: as §1
# [18] = target: CRX (Homo sapiens, UniProt O43186 1-299); details: protein: recombinant; tags: N-terminal GST; dsDNA, one strand shown
# In short: as §1
# [19] = target: ETV1 (Homo sapiens, UniProt P50549 1-477); details: protein: recombinant; tags: N-terminal GST; dsDNA, one strand shown
# In short: as §1
# SPIB, sequence (Q01892 whole entry): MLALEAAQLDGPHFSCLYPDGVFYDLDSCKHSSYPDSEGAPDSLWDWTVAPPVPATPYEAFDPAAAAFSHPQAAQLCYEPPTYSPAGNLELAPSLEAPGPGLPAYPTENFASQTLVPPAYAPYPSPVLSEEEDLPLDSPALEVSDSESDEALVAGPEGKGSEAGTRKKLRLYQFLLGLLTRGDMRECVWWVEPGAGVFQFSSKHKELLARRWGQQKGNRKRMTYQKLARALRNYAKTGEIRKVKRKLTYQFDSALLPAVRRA
# ETV5, sequence (P41161 whole entry): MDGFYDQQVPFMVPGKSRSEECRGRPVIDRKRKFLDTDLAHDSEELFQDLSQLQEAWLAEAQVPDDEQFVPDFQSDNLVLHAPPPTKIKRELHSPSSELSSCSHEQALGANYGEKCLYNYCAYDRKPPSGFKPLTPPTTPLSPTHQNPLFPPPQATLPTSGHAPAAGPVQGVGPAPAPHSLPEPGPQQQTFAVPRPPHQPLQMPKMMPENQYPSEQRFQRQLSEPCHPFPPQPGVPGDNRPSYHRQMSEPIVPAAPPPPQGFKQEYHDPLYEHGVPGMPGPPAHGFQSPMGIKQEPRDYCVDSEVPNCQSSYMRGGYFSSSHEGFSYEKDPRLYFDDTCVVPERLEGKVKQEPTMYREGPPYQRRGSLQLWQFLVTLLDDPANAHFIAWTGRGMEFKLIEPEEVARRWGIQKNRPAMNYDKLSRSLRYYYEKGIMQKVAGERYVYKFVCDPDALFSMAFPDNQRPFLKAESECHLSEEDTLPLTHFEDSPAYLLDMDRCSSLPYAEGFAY
# ELF1, sequence (P32519 whole entry): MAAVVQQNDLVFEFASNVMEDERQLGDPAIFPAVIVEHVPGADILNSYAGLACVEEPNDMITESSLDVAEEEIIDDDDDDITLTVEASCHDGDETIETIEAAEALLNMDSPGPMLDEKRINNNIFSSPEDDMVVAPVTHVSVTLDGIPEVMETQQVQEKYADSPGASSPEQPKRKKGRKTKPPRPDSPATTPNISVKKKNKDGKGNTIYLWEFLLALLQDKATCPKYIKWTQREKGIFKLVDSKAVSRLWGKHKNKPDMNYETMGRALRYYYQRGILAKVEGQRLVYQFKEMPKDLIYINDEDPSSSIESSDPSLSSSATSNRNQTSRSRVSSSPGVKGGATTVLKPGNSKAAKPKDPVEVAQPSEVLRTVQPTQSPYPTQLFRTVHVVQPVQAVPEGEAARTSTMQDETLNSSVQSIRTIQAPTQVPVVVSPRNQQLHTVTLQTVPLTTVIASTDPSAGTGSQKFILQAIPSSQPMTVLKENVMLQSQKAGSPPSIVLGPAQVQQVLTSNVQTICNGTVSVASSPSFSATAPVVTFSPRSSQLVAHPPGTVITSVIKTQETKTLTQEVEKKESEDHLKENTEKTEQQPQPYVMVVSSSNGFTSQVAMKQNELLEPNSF
# CRX, sequence (O43186 whole entry): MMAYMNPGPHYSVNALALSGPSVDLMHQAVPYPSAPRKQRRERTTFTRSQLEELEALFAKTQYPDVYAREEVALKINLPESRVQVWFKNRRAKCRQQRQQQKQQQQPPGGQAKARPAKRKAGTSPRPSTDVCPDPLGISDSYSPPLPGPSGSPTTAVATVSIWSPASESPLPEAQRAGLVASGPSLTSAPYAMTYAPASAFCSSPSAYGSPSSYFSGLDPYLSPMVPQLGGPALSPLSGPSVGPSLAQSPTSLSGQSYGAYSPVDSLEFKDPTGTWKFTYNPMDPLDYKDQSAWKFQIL
# HSF1, sequence (Q00613 whole entry): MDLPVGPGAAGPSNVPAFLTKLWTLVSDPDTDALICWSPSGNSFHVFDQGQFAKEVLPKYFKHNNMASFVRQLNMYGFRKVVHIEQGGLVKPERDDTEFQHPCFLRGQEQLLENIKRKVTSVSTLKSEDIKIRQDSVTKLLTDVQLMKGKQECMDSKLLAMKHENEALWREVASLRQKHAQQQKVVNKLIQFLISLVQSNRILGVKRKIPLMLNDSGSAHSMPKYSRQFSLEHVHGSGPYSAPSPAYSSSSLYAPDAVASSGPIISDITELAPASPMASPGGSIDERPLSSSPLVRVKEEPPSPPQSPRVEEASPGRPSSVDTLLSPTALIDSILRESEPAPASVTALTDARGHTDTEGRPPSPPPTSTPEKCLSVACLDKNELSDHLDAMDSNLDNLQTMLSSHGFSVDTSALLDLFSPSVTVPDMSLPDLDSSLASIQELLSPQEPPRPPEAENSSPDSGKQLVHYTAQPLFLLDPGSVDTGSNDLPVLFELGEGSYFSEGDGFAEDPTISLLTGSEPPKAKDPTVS
# ETV1, sequence (P50549 whole entry): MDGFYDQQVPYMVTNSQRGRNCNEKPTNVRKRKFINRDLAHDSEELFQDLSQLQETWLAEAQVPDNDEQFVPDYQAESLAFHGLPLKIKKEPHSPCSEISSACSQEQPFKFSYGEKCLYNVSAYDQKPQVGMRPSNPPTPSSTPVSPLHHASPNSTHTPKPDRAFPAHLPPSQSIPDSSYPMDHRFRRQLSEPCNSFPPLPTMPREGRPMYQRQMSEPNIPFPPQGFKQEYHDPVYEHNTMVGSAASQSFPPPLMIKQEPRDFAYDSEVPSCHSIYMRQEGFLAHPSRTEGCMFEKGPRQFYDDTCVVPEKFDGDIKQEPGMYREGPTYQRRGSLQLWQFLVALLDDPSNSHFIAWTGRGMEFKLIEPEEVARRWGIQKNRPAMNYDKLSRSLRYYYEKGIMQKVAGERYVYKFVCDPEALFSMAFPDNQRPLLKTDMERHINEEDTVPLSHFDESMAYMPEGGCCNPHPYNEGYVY
# ELF4, sequence (Q99607 whole entry): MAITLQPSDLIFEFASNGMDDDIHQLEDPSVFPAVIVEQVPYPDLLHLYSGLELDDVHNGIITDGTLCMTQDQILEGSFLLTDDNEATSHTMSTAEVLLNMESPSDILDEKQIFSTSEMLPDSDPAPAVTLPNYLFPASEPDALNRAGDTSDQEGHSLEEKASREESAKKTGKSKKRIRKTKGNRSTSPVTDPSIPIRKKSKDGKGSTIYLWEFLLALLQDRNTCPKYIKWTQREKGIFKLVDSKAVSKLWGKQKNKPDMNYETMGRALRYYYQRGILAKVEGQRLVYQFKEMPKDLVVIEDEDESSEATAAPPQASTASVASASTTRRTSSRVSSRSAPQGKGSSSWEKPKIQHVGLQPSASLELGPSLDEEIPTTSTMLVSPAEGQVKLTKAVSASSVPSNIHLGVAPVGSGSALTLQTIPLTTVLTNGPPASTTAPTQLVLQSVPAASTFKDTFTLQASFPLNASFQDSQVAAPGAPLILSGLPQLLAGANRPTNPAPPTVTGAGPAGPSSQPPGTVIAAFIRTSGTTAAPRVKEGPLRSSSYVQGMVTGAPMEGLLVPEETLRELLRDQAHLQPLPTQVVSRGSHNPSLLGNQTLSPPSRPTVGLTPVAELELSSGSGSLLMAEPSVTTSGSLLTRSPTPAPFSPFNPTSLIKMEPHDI
sequence,measurement,setting,value
TAAAAG,binding signal,[1],"1.12 fold enrichment (6-mer frequency, TF over GST control)"
same,binding signal,[2],"1.18 fold enrichment (6-mer frequency, TF over GST control)"
same,binding signal,[3],"1.24 fold enrichment (6-mer frequency, TF over GST control)"
same,binding signal,[4],"1.1 fold enrichment (6-mer frequency, TF over GST control)"
same,binding signal,[5],"1.12 fold enrichment (6-mer frequency, TF over GST control)"
same,binding signal,[6],"1.16 fold enrichment (6-mer frequency, TF over GST control)"
same,binding signal,[7],"1.31 fold enrichment (6-mer frequency, TF over GST control)"
same,binding signal,[8],"1.18 fold enrichment (6-mer frequency, TF over GST control)"
same,binding signal,[9],"1.15 fold enrichment (6-mer frequency, TF over GST control)"
same,binding signal,[10],"1.08 fold enrichment (6-mer frequency, TF over GST control)"
same,binding signal,[11],"1.19 fold enrichment (6-mer frequency, TF over GST control)"
same,binding signal,[12],"1.43 fold enrichment (6-mer frequency, TF over GST control)"
same,binding signal,[13],"1.14 fold enrichment (6-mer frequency, TF over GST control)"
same,binding signal,[14],"1.17 fold enrichment (6-mer frequency, TF over GST control)"
same,binding signal,[15],"1.2 fold enrichment (6-mer frequency, TF over GST control)"
same,binding signal,[16],"1.22 fold enrichment (6-mer frequency, TF over GST control)"
same,binding signal,[17],"1.21 fold enrichment (6-mer frequency, TF over GST control)"
same,binding signal,[18],"1.72 fold enrichment (6-mer frequency, TF over GST control)"
same,binding signal,[19],"1.18 fold enrichment (6-mer frequency, TF over GST control)"
